Several values for one entry are separate records, joined by “and”; a condition that tells them apart may be missing. Equal entries are not always repeated. Inconclusive results are not listed. Activity calls are given as the source filed them. Calls follow the shape of the full dose curve.
Assay: qHTS assay for small molecule disruptors of the mitochondrial membrane potential - cell viability (AID 720634); also: nearly all actives have a fitted effect of over 20% in size;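 as to activity change, negative = cytotoxicity: human HepG2 liver cancer cells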
Conditions: HepG2 viability, ATP luminescence (CellTiter-Glo), 1 h; series mostly up to 83.2 µM; activity change, negative = cytotoxicity: at the top concentration
Description: U.S. Tox21 Program National Center for Advancing Translational Sciences [NCATS] NIH Chemical Genomics Center [NCGC] U.S. Environmental Protection Agency [EPA] National Institutes of Environmental Health Sciences [NIEHS] National Toxicology Program [NTP] U.S. Food and Drug Administration [FDA] Tox21 Assay Overview: Mitochondrial membrane potential (MMP), one of the parameters for mitochondrial function, is generated by mitochondrial electron transport chain that creates an electrochemical gradient by a series of redox reactions. This gradient drives the synthesis of ATP, a crucial molecule for various cellular processes. Measuring MMP in living cells is commonly used to assess the effect of chemicals on mitochondrial function; decreases in MMP can be detected using lipophilic cationic fluorescent dyes. […] The dye accumulates in the mitochondria of healthy cells as aggregates, with red fluorescence. The mitochondrial potential decreases and the dye could not accumulate in the mitochondria and remains in the cytoplasm in monomers, with green fluorescence. In addition to the mitochondrial potential assay, these cells were also used to test the cytotoxicity by determining the cell viability in the culture based on the quantitation of ATP present. The cytotoxicity was measured in the same assay well of MMP assay.
Tox21 Assay Protocol Summary: 2,000 HepG2 cells in 5 uL/well were dispensed into black, clear-bottom 1536-well plates using a Multidrop Combi (Thermo Scientific) dispenser. The assay plates were incubated for an overnight at 37 C to allow cells to attach to the wells, followed by the transfer of 23 nL compound or DMSO vehicle by a pin tool (Kalypsys). The plates were incubated for 1 hr at 37 C and 5% CO2, followed by the addition of 5 uL of 2X m-MPI dye into each well using Flying Reagent Dispenser (Aurora Discovery) and then CellTiter-Glo reagent was added at 4 uL/well and incubated 30 min at room temperature. Then luminescence intensity was quantified on a ViewLux CCD-based plate reader.
% is scaled to controls: 0 for no effect and ±100 for the full control effect; potency is read from the fitted curve at half-maximal effect.

Which Potency does the source give for `CCC(C)c1cc([N+](=O)[O-])cc([N+](=O)[O-])c1OC(=O)OC(C)C` (stereo not given) here?
The Potency was 21.7 µM (active).

Which “activity change, negative = cytotoxicity” value does the source give for `C(=C/c1ccccc1)/c1ccccc1` here?
The value was -5.26% [at 95.3 µM] (inactive).

Which “activity change, negative = cytotoxicity” value does the source give for `Cc1cccc(Br)c1` here?
The value was 11% [at 95.3 µM] (inactive).

Which “activity change, negative = cytotoxicity” value does the source give for `Clc1ccc(C(Cn2ccnc2)OCc2ccsc2Cl)c(Cl)c1` (stereo not given) here?
Its value is -16.6% (inactive).

For `Cc1nc(Nc2ncc(C(=O)Nc3c(C)cccc3Cl)s2)cc(N2CCN(CCO)CC2)n1`, which “activity change, negative = cytotoxicity” value is on record?
Its value is -0.548% (inactive).

For `CCCCC(CC)COC(=O)c1ccc(O)cc1` (stereo not given), which Potency is on record?
Its Potency is 8.6 µM (active) and 24.3 µM (active).

Which “activity change, negative = cytotoxicity” value does the source give for `Oc1c(Br)cc(Br)c2cccnc12` here?
Its value is 2.05% (inactive).

With `SCCCCCCCCS` as the compound, how does the “activity change, negative = cytotoxicity” value read?
Its value is 10.4% (inactive).

Which “activity change, negative = cytotoxicity” value does the source give for `CSc1c(Cl)c(Cl)c(Cl)c(Cl)c1Cl` here?
The value was -3.72% (inactive).

Which “activity change, negative = cytotoxicity” value does the source give for `COc1ccccc1OCCNCC(O)COc1cccc2[nH]c3ccccc3c12` (stereo not given) here?
Its value is 5.38% (inactive).

For `S=C(SSSSSSC(=S)N1CCCCC1)N1CCCCC1`, which “activity change, negative = cytotoxicity” value is on record?
The value was 3.32% [at 39.1 µM] (inactive).

With `COC(=O)CC#N` as the compound, how does the “activity change, negative = cytotoxicity” value read?
The value was -7.7% [at 95.3 µM] (inactive).

For `CCN(CC)CCSC(=O)C(c1ccccc1)c1ccccc1`, which Potency is on record?
Its Potency is “inactive”.

For `c1ccc(Nc2cccc3ccccc23)cc1`, which Potency is on record?
Its Potency is 54.5 µM (active).

For `CCc1ccc(O)c(C(C)(C)C)c1`, which “activity change, negative = cytotoxicity” value is on record?
Its value is 19.9% (inactive).

With `CC1=C(/C=C/C(C)=C/C=C/C(C)=C\C=O)C(C)(C)CCC1` as the compound, how does the “activity change, negative = cytotoxicity” value read?
Its value is -6.75% (inactive).

With `[O]=[Zr]` as the compound, how does the “activity change, negative = cytotoxicity” value read?
The value was 8.59% (inactive).

Which “activity change, negative = cytotoxicity” value does the source give for `CCN(CC)CCOc1ccc(C(O)(Cc2ccc(Cl)cc2)c2ccc(C)cc2)cc1` (stereo not given) here?
The value was -11.9% (inactive).

With `C[n+]1c2cc(N)ccc2cc2ccc(N)cc21` (tested in a mixture with another compound) as the compound, how does the “activity change, negative = cytotoxicity” value read?
The value was 16.5% (inactive).

Which Potency does the source give for `CCCCCCCCCCCCOC(=O)c1cc(O)c(O)c(O)c1` here?
The Potency was 60.9 µM (active) and 54.5 µM (active).

With `COc1ccc2sc(C(=O)Nc3nnn[nH]3)c(OC(C)C)c2c1` as the compound, how does the “activity change, negative = cytotoxicity” value read?
The value was 10% (inactive).

Which “activity change, negative = cytotoxicity” value does the source give for `CNCC[C@H](Oc1cccc2ccccc12)c1cccs1` here?
The value was -1.79% (inactive).

Which “activity change, negative = cytotoxicity” value does the source give for `CCCCCCCC/C=C\CCCCCCCC(=O)NCc1ccc(O)c(OC)c1` here?
Its value is -11.3% (inactive).

Which “activity change, negative = cytotoxicity” value does the source give for `Cc1ccc(N)cc1O` here?
The value was 15.5% (inactive).

With `CCCCCCCC/C=C/CCCOC(C)=O` as the compound, how does the “activity change, negative = cytotoxicity” value read?
Its value is -5.57% (inactive).

Which “activity change, negative = cytotoxicity” value does the source give for `CCCCCCCCCCCCCOP(=O)(O)O` here?
The value was 13% (inactive).

Which Potency does the source give for `C[C@H]1O[C@@H](O[C@H]2[C@@H](O)C[C@H](O[C@H]3[C@@H](O)C[C@H](O[C@H]4CC[C@@]5(C)[C@H](CC[C@@H]6[C@@H]5C[C@@H](O)[C@]5(C)[C@@H](C7=CC(=O)OC7)CC[C@]65O)C4)O[C@@H]3C)O[C@@H]2C)C[C@H](O)[C@@H]1O` here?
Its Potency is “inactive”.

Which “activity change, negative = cytotoxicity” value does the source give for `Cc1cn[nH]c1` here?
Its value is 6.95% (inactive).

With `CCCCN(CCCC)CCC(O)c1cc2c(Cl)cc(Cl)cc2c2cc(C(F)(F)F)ccc12` (stereo not given) as the compound, how does the “activity change, negative = cytotoxicity” value read?
The value was 17.2% [at 39.1 µM] (inactive).

Which “activity change, negative = cytotoxicity” value does the source give for `CCCCOc1ccc(C(=O)CCN2CCCCC2)cc1` here?
Its value is 38.8% [at 39.1 µM] (inactive).

With `NC1(c2ccc(-c3nc4ccn5c(=O)[nH]nc5c4cc3-c3ccccc3)cc2)CCC1` as the compound, how does the “activity change, negative = cytotoxicity” value read?
Its value is 13.5% (inactive).

Which “activity change, negative = cytotoxicity” value does the source give for `Oc1ccc(-c2ccc(O)cc2)cc1` here?
Its value is 12% [at 95.3 µM] (inactive).

For `CC(C)c1ccc(O)c(C(C)C)c1`, which “activity change, negative = cytotoxicity” value is on record?
The value was -13.3% (inactive).

Which “activity change, negative = cytotoxicity” value does the source give for `Cc1cc2c(C(C)C)c(O)c(O)c(C=O)c2c(O)c1-c1c(C)cc2c(C(C)C)c(O)c(O)c(C=O)c2c1O` here?
Its value is -16.6% (inactive).

For `CC(C)N=C(N)/N=C(\N)Nc1ccc(Cl)cc1`, which “activity change, negative = cytotoxicity” value is on record?
Its value is 8.54% [at 39.1 µM] (inactive).

With `O=C1NCN(c2ccccc2)C12CCN(CCCC(c1ccc(F)cc1)c1ccc(F)cc1)CC2` as the compound, how does the Potency read?
Its Potency is 21.1 µM (active).

Which “activity change, negative = cytotoxicity” value does the source give for `CC(C(O)c1ccccc1)N(C)CCOC(c1ccccc1)c1ccccc1` (stereo not given) here?
Its value is -8.69% (inactive).

Which “activity change, negative = cytotoxicity” value does the source give for `O=Nc1ccc(NO)cc1` here?
The value was 3.77% [at 95.3 µM] (inactive).

For `Nc1ccc2cc3ccc(N)cc3nc2c1`, which Potency is on record?
Its Potency is “inactive”.

For `C=CC(=O)OCCOCC(CC)(COCCOC(=O)C=C)COCCOC(=O)C=C`, which “activity change, negative = cytotoxicity” value is on record?
The value was 18.2% [at 95.3 µM] (inactive).
